# Source: PubChem BioAssay (NCI)
# The panel holds about 83,000 compounds, 20% with a hit somewhere; the sample as a whole holds those more often.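 Results are percent growth after 48 hours of single-concentration exposure. 100 means growth as in untreated cells, lower positive values show inhibition; negative values down to -100 show cell death.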 Values without a mark were called inactive. Activity calls are given as the source filed them. The calls were made as follows: active = growth percent below 10; inactive = the rest.
# Tested on: HL-60(TB) leukemia
# Test: NCI-60 one-dose screen, 48 h (100 = growth as untreated, 0 = no growth, -100 = all killed)
# Details: 10 µM unless noted
row,SMILES,growth
1,COc1cc2oc(-c3cccc(C(=O)Nc4ccc(Cl)cc4)c3)cc(=O)c2c(OC)c1OC,-11.1% (active)
2,Cc1nc2ccccc2c(/C=C/c2ccc(C(F)(F)F)cc2)c1C(=O)/C=C/c1ccccc1,-19% (active)
3,N#Cc1c(NC(=O)NCc2ccccc2)sc2c1CCCCC2,-8.46% (active)
4,CN1CCN(CC(=O)Nc2nc(-c3cccc(NS(=O)(=O)c4cccc5c(N(C)C)cccc45)c3)cs2)CC1,23.3%
5,O=[N+]([O-])c1ccc(Oc2ccc(-c3ccccc3)cc2)cc1,78.7%
6,Cc1ccc2cc3c(NC(=O)c4cccnc4)nn(C)c3nc2c1,87.8%
7,O=c1ncc(-c2ccc(C(F)(F)F)cc2)c(NC2CCCCCC2)[nH]1,23.3%
8,Cc1cc(I)nc2ccccc12,88.8%
9,Cc1ccc(CCCC(=O)O)c(C)c1,98.3%
10,Cc1sc2nc(CSc3nnc(-c4ccco4)o3)[nH]c(=O)c2c1C,68.6%
11,CCOC(=O)c1ccc(N(CCC(=O)O)C(C)=O)cc1,117%
12,CN1C(=O)N(C)C2C1NC(=S)N2/N=C/C=C/c1ccccc1[N+](=O)[O-] (stereo not drawn),-34.9% (active)
13,CC(C)C[C@H](NC(=O)Cn1ccc(Nc2ccccc2)cc1=O)B(O)O,2.13% (active)
14,O=c1nc(N2CCOCC2)oc2c(-c3cccc4ccccc34)cccc12,93.6%
15,O=C1Nc2ccccc2SC1C1SC(=S)N(Cc2ccccc2)C1=O (stereo not drawn),0.669% (active)
16,COc1ccc(NC(=S)N/N=C/c2ccccc2SSCCC(=O)OC[C@H]2O[C@H](O)[C@H](O)[C@@H](O)[C@@H]2O)cc1,75.1%
17,O=C(O)c1cc2c(s1)C(=O)c1sccc1C2=O,10.9%
18,CCOc1cccc(/C=N/NC(=O)C(=O)Nc2cccc(C(F)(F)F)c2)c1O,11.2%
19,Cc1cc(C)c2c(NC(=O)Nc3ccc(Cl)c(Cl)c3)n[nH]c2n1,96.9%
20,COc1cc(NC(N)=NCC(C)(C)COc2ccc(C(F)(F)F)cc2)cnc1C#N,24.7%
21,O=C(O)c1nn(-c2ccc(Cl)cc2)nc1N1CCCC1,97%
22,CC1=C(C(=O)Nc2ccc(F)cc2)C(c2ccc(C)cc2)C2=C(CC(C)(C)CC2=O)N1 (stereo not drawn),114%
23,CCCCCCCCCCCCCCCCOc1ccccc1NC(=O)CC(C)=O,98%
24,COc1ccc(C2=NN(C(C)=O)C(c3cn(Cc4ccc(Cl)cc4)c4ccccc34)C2)cc1 (stereo not drawn),79.5%
25,CN(C)c1ccc(-c2ccc(-c3ccc(C(=N)N)c(F)c3)s2)cc1,-46.1% (active)
26,Nc1nc(N)c2c(n1)NC(c1cccc(Nc3ccnc4cc(C(F)(F)F)ccc34)c1)CC(c1ccc(Cl)cc1)=N2 (stereo not drawn),34.3%
27,CC(C)C1=NOC(=O)C1=Cc1cn(-c2cccnc2)nc1-c1ccccc1,-0.56% (active)
28,C=C(C)Cn1c(SCC(=O)c2cccs2)nc2sc3c(c2c1=O)CCCC3,63.2%
